Measurements as given in the supplement of paper PMC10849652.
About 7,900 targets were measured; listed, in parts, are those with a hit and a random draw of the rest. About 0.6% of all pairs of compound and target were hits.

Tests used:
Assay in all cases: log2 fold change, soluble protein after heating vs DMSO (PISA); higher = thermal stabilisation; K562 cells, 10 uM, 30 min; active = over 0.2 and 3.5 SD of the protein, either way, in both replicates (recomputed)
[1] = compound: NC(=O)Nc1cc(-c2cccc(F)c2)sc1C(=O)N[C@H]1CCCNC1
In short: (§1)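 Thermal stability values are relative to control samples and come from duplicates. They are expressed as log2 fold changes. For measurement, K562 cells (2×10^6 cells/mL) received 10 μM compound for 30 min, and aliquots were heated for 3 min over 48°C-58°C, pooled, and extracted at 4°C in PBS with 0.5% NP-40. Soluble protein, the supernatant after 21,000xg for 90 min, was quantified by TMTpro 16plex LC-MS/MS with equalised channel sums.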

[2] = compound: NC(=O)c1cnc(N[C@@H]2CCCC[C@@H]2N)nc1Nc1cccc(-n2nccn2)c1
In short: as §1

entinostat = compound: Nc1ccccc1NC(=O)c1ccc(CNC(=O)OCc2cccnc2)cc1 [entinostat]
In short: as §1

vorinostat = compound: O=C(CCCCCCC(=O)Nc1ccccc1)NO [vorinostat]
In short: as §1

[3] = compound: O=C1NC(=O)C(c2cnc3ccccn23)=C1c1cn2c3c(cc(F)cc13)CN(C(=O)N1CCCCC1)CC2
In short: as §1

[4] = compound: NCC(=O)Nc1ccc(-n2nc(C(F)(F)F)cc2-c2ccc3c(ccc4ccccc43)c2)cc1
In short: as §1

[5] = compound: NC1(c2ccc(-c3nc4ccn5c(=O)[nH]nc5c4cc3-c3ccccc3)cc2)CCC1
In short: as §1

silmitasertib = compound: O=C(O)c1ccc2c(c1)nc(Nc1cccc(Cl)c1)c1ccncc12 [silmitasertib]
In short: as §1

citarinostat = compound: O=C(CCCCCCNC(=O)c1cnc(N(c2ccccc2)c2ccccc2Cl)nc1)NO [citarinostat]
In short: as §1

[6] = compound: c1cc(OCCN2CCCCC2)cc(-c2n[nH]c3ccc(-c4nnc[nH]4)cc23)c1
In short: as §1

Measured: log2 fold change

RPS3A (UniProt D6R9B6)
inactive: [1] -0.41 | [2] -0.391 | entinostat -0.234

RBM48 isoform 2 (UniProt Q5RL73)
inactive: [1] -0.334 | [2] -0.008 | entinostat 0.262 | vorinostat 0.005 | [3] 0.029

RPAIN isoform 8 (UniProt Q86UA6)
inactive: [1] -0.017 | [2] -0.044 | [4] -0.093 | entinostat 0.014 | [3] -0.012

RABGAP1L isoform 5 (UniProt Q5R372)
active: [3] -0.315
inactive: [1] -0.246 | [2] -0.094 | [5] -0.021 | entinostat -0.051 | silmitasertib 0.106

RBM6 (UniProt P78332)
Sequence of UniProt P78332 (P78332 whole entry, looked up): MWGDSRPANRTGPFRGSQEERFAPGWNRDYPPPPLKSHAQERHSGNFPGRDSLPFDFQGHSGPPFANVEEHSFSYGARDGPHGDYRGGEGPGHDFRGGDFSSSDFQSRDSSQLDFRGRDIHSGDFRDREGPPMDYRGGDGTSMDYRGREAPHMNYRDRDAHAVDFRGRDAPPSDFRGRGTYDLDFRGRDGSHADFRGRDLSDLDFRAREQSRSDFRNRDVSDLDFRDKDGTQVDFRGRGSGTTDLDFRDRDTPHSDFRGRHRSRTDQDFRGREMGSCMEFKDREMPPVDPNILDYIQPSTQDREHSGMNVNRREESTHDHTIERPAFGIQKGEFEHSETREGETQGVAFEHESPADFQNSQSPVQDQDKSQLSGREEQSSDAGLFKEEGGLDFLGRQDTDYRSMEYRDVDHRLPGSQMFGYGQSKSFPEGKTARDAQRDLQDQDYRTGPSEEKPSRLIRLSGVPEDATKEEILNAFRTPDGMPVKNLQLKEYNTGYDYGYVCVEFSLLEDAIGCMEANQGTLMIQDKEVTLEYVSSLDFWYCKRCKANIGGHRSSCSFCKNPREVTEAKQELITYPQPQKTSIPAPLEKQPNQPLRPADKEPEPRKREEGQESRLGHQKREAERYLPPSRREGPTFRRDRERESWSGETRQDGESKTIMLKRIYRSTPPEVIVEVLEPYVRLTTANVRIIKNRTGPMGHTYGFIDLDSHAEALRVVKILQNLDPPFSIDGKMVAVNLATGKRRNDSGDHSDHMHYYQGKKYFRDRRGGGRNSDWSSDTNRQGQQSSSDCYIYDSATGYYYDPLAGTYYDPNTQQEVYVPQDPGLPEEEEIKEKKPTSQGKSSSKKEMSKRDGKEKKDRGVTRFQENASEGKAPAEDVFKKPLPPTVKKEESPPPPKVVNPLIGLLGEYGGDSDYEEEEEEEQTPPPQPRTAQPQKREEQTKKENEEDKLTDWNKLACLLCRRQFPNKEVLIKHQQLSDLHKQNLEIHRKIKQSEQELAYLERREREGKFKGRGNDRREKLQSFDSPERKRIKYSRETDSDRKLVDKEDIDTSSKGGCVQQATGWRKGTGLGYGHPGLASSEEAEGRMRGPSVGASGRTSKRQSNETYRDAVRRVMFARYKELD
inactive: [1] 0.099 | [2] -0.06 | [5] 0.222 | entinostat -0.317 | vorinostat -0.012 | silmitasertib 0.017

SERINC1 (UniProt Q9NRX5)
inactive: [1] -0.061 | [2] -0.241 | [5] 0.004 | [4] -0.174 | entinostat -0.009 | citarinostat 0.088 | silmitasertib 0.197 | [3] 0.032 | [6] 0.022

RMDN2 isoform 2 (UniProt Q96LZ7)
inactive: [5] -0.018 | [4] 0.116 | silmitasertib -0.275

RPS6KA5 (UniProt O75582)
inactive: [5] -0.138 | citarinostat -0.101 | silmitasertib 0.045 | [3] -0.088 | [6] 0.092

RICTOR isoform 3 (UniProt Q6R327)
inactive: [1] 0.075 | [2] 0.054 | entinostat 0.044 | vorinostat 0.211 | citarinostat 0.066 | [3] 0.289 | [6] -0.155

SDCBP isoform 2 (UniProt O00560)
inactive: [1] -0.038 | [5] -0.286 | entinostat 0.004 | vorinostat -0.01 | citarinostat 0.024 | silmitasertib 0.124 | [3] -0.041 | [6] 0.097

SAFB2 (UniProt K7EQU4)
inactive: [3] 0.007

SAMD4B (UniProt Q5PRF9)
inactive: [1] -0.459 | entinostat 0.133 | vorinostat -0.069 | [3] 0.067

S100A10 (UniProt P60903)
active: [6] 0.792
inactive: [1] 0.3 | [2] 0.283 | entinostat 0.189 | vorinostat -0.023 | citarinostat 0.333

RNF26 (UniProt Q9BY78)
inactive: [4] -0.161 | vorinostat -0.094

RAB3D (UniProt O95716)
inactive: [2] 0.113 | [5] 0.032 | [4] -0.007 | vorinostat -0.126 | citarinostat 0.055 | silmitasertib 0.027 | [6] 0.051

RALGPS2 (UniProt Q86X27)
inactive: [2] 0.258 | [5] -0.08 | [4] 0.175 | vorinostat 0.074 | citarinostat 0.219 | silmitasertib 0.089 | [3] 0.34 | [6] -0.153

ROCK1 (UniProt Q13464)
inactive: [2] 0.054 | [5] -0.09 | [4] -0.029 | entinostat -0.002 | vorinostat 0.029 | citarinostat 0.068 | [3] -0.054

SDC3 (UniProt O75056)
inactive: [1] 0.044 | [2] -0.016 | [4] 0.026 | entinostat 0.035 | vorinostat 0.211 | citarinostat 0.354 | [3] 0.09 | [6] 0.174

RPS19 (UniProt M0R2L9)
inactive: [2] -0.159 | [5] 0.453 | silmitasertib -0.634

RAPGEF4 (UniProt Q8WZA2)
Sequence of UniProt Q8WZA2 (Q8WZA2 whole entry, looked up): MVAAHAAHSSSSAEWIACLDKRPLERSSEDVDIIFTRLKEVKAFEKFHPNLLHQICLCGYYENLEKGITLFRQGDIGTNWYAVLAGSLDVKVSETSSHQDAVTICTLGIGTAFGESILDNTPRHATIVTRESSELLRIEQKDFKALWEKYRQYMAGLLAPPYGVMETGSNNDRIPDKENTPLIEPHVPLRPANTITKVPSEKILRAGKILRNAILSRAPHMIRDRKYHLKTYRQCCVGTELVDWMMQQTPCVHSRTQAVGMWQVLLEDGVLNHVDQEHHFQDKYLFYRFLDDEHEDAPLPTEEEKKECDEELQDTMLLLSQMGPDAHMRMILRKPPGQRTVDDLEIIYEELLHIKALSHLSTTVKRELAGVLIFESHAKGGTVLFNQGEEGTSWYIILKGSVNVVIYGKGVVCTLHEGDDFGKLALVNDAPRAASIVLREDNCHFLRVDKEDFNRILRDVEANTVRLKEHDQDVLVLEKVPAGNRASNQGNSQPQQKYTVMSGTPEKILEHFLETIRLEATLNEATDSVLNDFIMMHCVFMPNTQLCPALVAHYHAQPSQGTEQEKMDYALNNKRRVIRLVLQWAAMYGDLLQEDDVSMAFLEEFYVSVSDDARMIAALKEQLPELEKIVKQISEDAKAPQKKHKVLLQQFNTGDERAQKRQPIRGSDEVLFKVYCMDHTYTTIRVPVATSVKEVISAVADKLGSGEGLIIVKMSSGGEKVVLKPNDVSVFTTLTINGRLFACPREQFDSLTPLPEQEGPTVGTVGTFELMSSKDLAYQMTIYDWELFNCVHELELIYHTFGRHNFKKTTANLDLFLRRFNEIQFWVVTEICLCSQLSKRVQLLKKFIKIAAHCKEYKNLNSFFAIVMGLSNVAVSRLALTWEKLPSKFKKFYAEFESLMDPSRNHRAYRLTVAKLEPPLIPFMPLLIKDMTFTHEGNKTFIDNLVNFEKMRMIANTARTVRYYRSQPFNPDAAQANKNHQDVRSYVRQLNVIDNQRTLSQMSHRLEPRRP
inactive: [1] -0.095 | [2] -0.13 | [5] -0.054 | [4] -0.04 | entinostat -0.003 | citarinostat 0.161 | silmitasertib 0.125 | [3] -0.279 | [6] 0.127

SCLT1 (UniProt Q96NL6)
inactive: [1] -0.007 | [5] -0.057 | [4] -0.077 | entinostat -0.023 | vorinostat 0.064 | silmitasertib -0.01

SEMG2 (UniProt Q02383)
Sequence of UniProt Q02383 (Q02383 whole entry, looked up): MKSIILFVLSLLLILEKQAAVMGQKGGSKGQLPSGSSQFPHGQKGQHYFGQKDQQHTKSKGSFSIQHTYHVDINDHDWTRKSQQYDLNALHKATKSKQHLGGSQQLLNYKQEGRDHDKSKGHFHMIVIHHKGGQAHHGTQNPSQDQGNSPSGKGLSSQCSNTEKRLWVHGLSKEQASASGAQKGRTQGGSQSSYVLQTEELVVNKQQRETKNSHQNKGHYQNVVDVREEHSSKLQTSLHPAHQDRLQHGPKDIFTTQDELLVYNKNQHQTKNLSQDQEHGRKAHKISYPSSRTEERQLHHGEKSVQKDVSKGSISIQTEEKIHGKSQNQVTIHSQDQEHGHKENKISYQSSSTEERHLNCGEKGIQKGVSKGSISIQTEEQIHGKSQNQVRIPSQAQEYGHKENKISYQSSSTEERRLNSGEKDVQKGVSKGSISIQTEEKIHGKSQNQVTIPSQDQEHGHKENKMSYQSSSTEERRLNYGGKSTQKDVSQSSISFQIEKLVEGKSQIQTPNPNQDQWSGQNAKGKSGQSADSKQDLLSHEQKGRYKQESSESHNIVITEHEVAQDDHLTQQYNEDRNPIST
inactive: [1] -0.013 | [2] 0.046 | [5] 0.651 | entinostat 0.033 | vorinostat -0.073 | citarinostat 0.066 | silmitasertib 0.001 | [3] 0.051 | [6] -0.067

SDHAF4 (UniProt Q5VUM1)
Sequence of UniProt Q5VUM1 (Q5VUM1 whole entry, looked up): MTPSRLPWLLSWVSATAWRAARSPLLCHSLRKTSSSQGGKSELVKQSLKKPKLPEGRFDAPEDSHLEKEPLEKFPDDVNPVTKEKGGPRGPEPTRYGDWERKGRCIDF
inactive: [1] -0.016 | [2] 0.07 | [5] -0.111 | entinostat -0.021 | citarinostat 0.076 | silmitasertib 0.04 | [3] 0.005 | [6] 0.108

RBM26 isoform 3 (UniProt Q5T8P6)
Sequence of UniProt Q5T8P6 (Q5T8P6 whole entry, looked up): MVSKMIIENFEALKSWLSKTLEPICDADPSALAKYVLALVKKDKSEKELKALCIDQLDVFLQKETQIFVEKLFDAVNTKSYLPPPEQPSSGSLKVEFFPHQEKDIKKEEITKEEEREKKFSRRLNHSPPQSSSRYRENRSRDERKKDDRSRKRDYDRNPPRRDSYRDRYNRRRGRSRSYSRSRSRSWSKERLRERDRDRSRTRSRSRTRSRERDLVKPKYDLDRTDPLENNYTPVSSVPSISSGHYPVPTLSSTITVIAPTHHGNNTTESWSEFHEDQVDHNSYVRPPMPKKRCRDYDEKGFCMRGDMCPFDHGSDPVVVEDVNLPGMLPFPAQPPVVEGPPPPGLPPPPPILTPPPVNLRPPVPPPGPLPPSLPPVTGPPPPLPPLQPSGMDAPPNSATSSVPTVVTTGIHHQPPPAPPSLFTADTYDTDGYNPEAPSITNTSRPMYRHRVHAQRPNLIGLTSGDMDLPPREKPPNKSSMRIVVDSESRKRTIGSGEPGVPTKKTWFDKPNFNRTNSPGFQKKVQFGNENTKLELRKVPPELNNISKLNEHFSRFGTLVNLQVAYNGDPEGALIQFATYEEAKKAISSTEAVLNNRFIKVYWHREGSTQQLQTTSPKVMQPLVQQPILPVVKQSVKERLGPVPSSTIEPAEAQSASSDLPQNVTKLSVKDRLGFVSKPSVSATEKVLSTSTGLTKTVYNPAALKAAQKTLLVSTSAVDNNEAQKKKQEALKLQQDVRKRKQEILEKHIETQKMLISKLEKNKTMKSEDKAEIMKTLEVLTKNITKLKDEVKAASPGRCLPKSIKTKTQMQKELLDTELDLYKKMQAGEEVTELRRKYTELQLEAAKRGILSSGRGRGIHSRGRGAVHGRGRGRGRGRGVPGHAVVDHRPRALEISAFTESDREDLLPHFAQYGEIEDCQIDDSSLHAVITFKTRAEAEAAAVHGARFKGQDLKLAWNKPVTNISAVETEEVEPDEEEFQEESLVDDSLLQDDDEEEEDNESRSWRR
inactive: [1] -0.079 | [2] -0.046 | entinostat 0.103

RAB3IL1 (UniProt E9PK89)
inactive: [1] 0.062 | [2] 0.11 | [4] 0.018 | entinostat -0.023 | vorinostat 0.112 | citarinostat 0.049 | [3] -0.234 | [6] 0.016

RPS3 (UniProt E9PJN9)
inactive: vorinostat 0.2 | citarinostat 0 | [6] -0.048

RBMY1E (UniProt A6NEQ0)
inactive: [5] -0.246 | vorinostat 0.07 | citarinostat 0.063 | silmitasertib -0.156 | [6] -0.081

ROMO1 (UniProt P60602)
Sequence of UniProt P60602 (P60602 whole entry, looked up): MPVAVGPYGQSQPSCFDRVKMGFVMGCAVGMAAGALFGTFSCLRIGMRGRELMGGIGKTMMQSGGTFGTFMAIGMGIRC
inactive: [1] -0.105 | [2] 0.046 | [5] -0.051 | entinostat 0.011 | vorinostat -0.013 | citarinostat 0.072 | silmitasertib 0.032 | [3] 0.062 | [6] -0.042

RNF185 (UniProt Q96GF1)
inactive: [2] -0.022 | [5] -0.072 | [4] -0.139 | vorinostat -0.28 | citarinostat -0.135 | silmitasertib 0.001 | [6] 0.072

RNF41 (UniProt Q9H4P4)
Sequence of UniProt Q9H4P4 (Q9H4P4 whole entry, looked up): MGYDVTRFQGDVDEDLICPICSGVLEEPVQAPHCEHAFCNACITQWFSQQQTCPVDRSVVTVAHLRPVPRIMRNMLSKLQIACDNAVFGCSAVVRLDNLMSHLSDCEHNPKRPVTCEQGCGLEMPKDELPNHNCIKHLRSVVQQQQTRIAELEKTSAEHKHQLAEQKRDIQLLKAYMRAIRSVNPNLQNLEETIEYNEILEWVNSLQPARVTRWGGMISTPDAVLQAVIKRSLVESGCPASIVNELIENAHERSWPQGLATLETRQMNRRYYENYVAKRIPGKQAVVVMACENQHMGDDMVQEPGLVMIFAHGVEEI
inactive: [2] 0.082 | citarinostat 0.044 | [6] -0.018

SLC12A5 (UniProt Q9H2X9)
inactive: [1] -0.111 | [2] -0.077 | [5] -0.064 | [4] -0.043 | entinostat -0.05 | citarinostat 0.129 | silmitasertib 0.05 | [3] -0.032 | [6] -0.062

SLC1A3 (UniProt P43003)
inactive: [2] 0.237 | [5] 0.103 | [4] -0.055 | vorinostat 0.143 | citarinostat -0.096 | silmitasertib -0.021 | [3] -0.18 | [6] -0.182

RNF220 isoform 3 (UniProt Q5VTB9)
inactive: [2] 0.115

SCYL3 isoform 2 (UniProt Q8IZE3)
Sequence of UniProt Q8IZE3 (Q8IZE3 whole entry, looked up): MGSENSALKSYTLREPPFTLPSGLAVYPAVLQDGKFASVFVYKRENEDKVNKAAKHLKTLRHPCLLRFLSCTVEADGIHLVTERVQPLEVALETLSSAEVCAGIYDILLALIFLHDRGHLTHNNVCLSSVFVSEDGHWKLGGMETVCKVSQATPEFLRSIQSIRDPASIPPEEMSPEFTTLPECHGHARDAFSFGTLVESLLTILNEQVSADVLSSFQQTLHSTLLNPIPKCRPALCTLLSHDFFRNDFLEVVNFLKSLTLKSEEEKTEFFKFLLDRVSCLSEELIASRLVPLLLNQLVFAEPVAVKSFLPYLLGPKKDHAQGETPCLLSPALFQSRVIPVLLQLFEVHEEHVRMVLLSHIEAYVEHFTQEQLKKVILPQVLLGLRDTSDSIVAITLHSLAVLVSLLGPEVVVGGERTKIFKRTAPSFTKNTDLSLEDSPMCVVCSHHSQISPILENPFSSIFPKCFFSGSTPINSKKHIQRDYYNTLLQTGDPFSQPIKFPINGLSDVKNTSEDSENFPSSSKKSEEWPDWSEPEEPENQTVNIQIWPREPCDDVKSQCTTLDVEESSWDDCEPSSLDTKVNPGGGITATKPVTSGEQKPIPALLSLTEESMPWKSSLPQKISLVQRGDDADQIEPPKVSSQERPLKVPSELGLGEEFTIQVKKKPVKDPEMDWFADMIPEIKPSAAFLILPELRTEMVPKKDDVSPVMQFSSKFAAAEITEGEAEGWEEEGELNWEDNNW
inactive: [2] 0.001 | [5] -0.185 | [4] -0.055 | vorinostat 0.031 | citarinostat -0.047 | silmitasertib 0.021 | [3] -0.053 | [6] 0.173
